Laboratory results published in PubChem BioAssay (NCI).
About 83,000 compounds went through this panel and 20% of them were active in at least one assay; those are over-represented in the sample as a whole.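 Negative percent growth values reflect cell death: -40 means 40% of the cells present at the start died, and -100 means all died.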 Calls of active or inactive are those of the source. How the source made its calls: active means growth percent below 10; inactive means the rest.

Columns and labels:
Test in all cases: NCI-60 one-dose screen, 48 h (100 = growth as untreated, 0 = no growth, -100 = all killed)
Details in all cases: 10 µM
NCI-H23 lung = test system: NCI-H23 lung
NCI-H226 lung = test system: NCI-H226 lung
NCI-H322M lung = test system: NCI-H322M lung
HOP-62 NSCLC = test system: HOP-62 NSCLC
NCI-H460 lung = test system: NCI-H460 lung
NCI-H522 lung = test system: NCI-H522 lung
A549/ATCC NSCLC = test system: A549/ATCC NSCLC
786-0 renal = test system: 786-0 renal
COLO 205 colon = test system: COLO 205 colon
DU-145 prostate = test system: DU-145 prostate
K-562 leukemia = test system: K-562 leukemia
MDA-MB-231 breast = test system: MDA-MB-231 breast
RXF 393 renal = test system: RXF 393 renal
SF-268 CNS = test system: SF-268 CNS
SF-295 CNS = test system: SF-295 CNS
SF-539 CNS = test system: SF-539 CNS
UACC-257 melanoma = test system: UACC-257 melanoma
M14 melanoma = test system: M14 melanoma
HCT-15 colon = test system: HCT-15 colon
MALME-3M melanoma = test system: MALME-3M melanoma

Measured: growth

CC(=O)c1cc(Br)ccc1O
inactive: NCI-H23 lung 105% | NCI-H226 lung 101% | NCI-H322M lung 127% | HOP-62 NSCLC 118% | NCI-H460 lung 105% | NCI-H522 lung 87.4% | A549/ATCC NSCLC 107% | 786-0 renal 104% | COLO 205 colon 121% | DU-145 prostate 114% | K-562 leukemia 103% | MDA-MB-231 breast 108% | RXF 393 renal 109% | SF-268 CNS 112% | SF-295 CNS 95.3% | SF-539 CNS 97.1% | UACC-257 melanoma 113% | M14 melanoma 104% | HCT-15 colon 101%

COC(=O)c1c(-c2ccccc2)csc1NC(=O)c1c(-c2ccccc2)noc1C
inactive: NCI-H23 lung 61.4% | NCI-H226 lung 49.6% | NCI-H322M lung 56.6% | HOP-62 NSCLC 52.1% | NCI-H522 lung 36.1% | 786-0 renal 24.1% | COLO 205 colon 60.6% | DU-145 prostate 39.7% | K-562 leukemia 18.5% | MDA-MB-231 breast 59.2% | RXF 393 renal 38.8% | SF-268 CNS 36.5% | SF-295 CNS 43.8% | SF-539 CNS 33.2% | UACC-257 melanoma 45.5% | M14 melanoma 52.3% | HCT-15 colon 14.5%
active: NCI-H460 lung -15.3% | A549/ATCC NSCLC -18.6%

CCCCCCCCCCCC[n+]1ccc(C(N)=O)cc1
active: NCI-H522 lung 4.75% | COLO 205 colon -73% | K-562 leukemia 7.8% | RXF 393 renal -23.4% | SF-539 CNS 8.16%
inactive: NCI-H23 lung 23.5% | NCI-H226 lung 35% | NCI-H322M lung 88.7% | HOP-62 NSCLC 33.7% | NCI-H460 lung 16.8% | A549/ATCC NSCLC 73.7% | 786-0 renal 40% | DU-145 prostate 43% | MDA-MB-231 breast 28.4% | SF-268 CNS 22.1% | SF-295 CNS 33.6% | UACC-257 melanoma 29.6% | M14 melanoma 10.8% | HCT-15 colon 87.3%

COc1ccc(-c2nc3sc(-c4ccc(OC)cc4)c(-c4ccc(OC)cc4)n3c2/C=C/c2ccc(C(C)C)cc2)cc1
inactive: NCI-H23 lung 95.6% | NCI-H226 lung 90.9% | NCI-H322M lung 96.5% | HOP-62 NSCLC 95.1% | NCI-H460 lung 101% | NCI-H522 lung 76.5% | A549/ATCC NSCLC 95.2% | 786-0 renal 99.2% | COLO 205 colon 107% | DU-145 prostate 115% | K-562 leukemia 105% | MDA-MB-231 breast 90.9% | RXF 393 renal 92.4% | SF-268 CNS 106% | SF-295 CNS 96.6% | SF-539 CNS 94.3% | UACC-257 melanoma 95.6% | M14 melanoma 98.4% | HCT-15 colon 92.5%

O=C(O)CN1C(=O)c2cccc3cccc(c23)C1=O
inactive: NCI-H23 lung 101% | NCI-H226 lung 96.5% | NCI-H322M lung 102% | HOP-62 NSCLC 97.4% | NCI-H460 lung 110% | NCI-H522 lung 94.1% | A549/ATCC NSCLC 95.4% | 786-0 renal 91.7% | COLO 205 colon 105% | DU-145 prostate 117% | MALME-3M melanoma 102% | MDA-MB-231 breast 85.1% | SF-268 CNS 122% | SF-295 CNS 99.7% | SF-539 CNS 98.7% | UACC-257 melanoma 98.2% | M14 melanoma 99.6% | HCT-15 colon 108%

Clc1ccc(/C=C2\CCCC3=C2N=C2SC=NN2C3c2ccc(Cl)cc2)cc1 (stereo not drawn)
inactive: NCI-H23 lung 94.8% | NCI-H226 lung 107% | NCI-H322M lung 96.2% | HOP-62 NSCLC 112% | NCI-H460 lung 97.2% | NCI-H522 lung 106% | A549/ATCC NSCLC 88.6% | 786-0 renal 103% | COLO 205 colon 113% | DU-145 prostate 98.3% | K-562 leukemia 102% | MDA-MB-231 breast 104% | RXF 393 renal 105% | SF-268 CNS 99.2% | SF-295 CNS 105% | SF-539 CNS 106% | UACC-257 melanoma 97.1% | M14 melanoma 94.9% | HCT-15 colon 87.3%

CO/N=C(/C(=O)NC1C(=O)N2C(C(=O)O)=C(COC(N)=O)CSC12)c1ccco1 (stereo not drawn)
inactive: NCI-H23 lung 107% | NCI-H226 lung 109% | NCI-H322M lung 100% | HOP-62 NSCLC 112% | NCI-H460 lung 118% | NCI-H522 lung 99.4% | A549/ATCC NSCLC 101% | 786-0 renal 96% | COLO 205 colon 114% | DU-145 prostate 127% | MALME-3M melanoma 94.3% | MDA-MB-231 breast 107% | SF-268 CNS 124% | SF-295 CNS 105% | SF-539 CNS 100% | UACC-257 melanoma 104% | M14 melanoma 102% | HCT-15 colon 104%

CCCCCCCCCCCCCCCCCC(=O)OCCCCCCC
inactive: NCI-H23 lung 94.8% | NCI-H226 lung 89.6% | NCI-H322M lung 109% | HOP-62 NSCLC 121% | NCI-H460 lung 109% | NCI-H522 lung 107% | A549/ATCC NSCLC 95.2% | 786-0 renal 114% | COLO 205 colon 110% | DU-145 prostate 104% | MALME-3M melanoma 115% | MDA-MB-231 breast 98.7% | RXF 393 renal 96.4% | SF-268 CNS 94.9% | SF-295 CNS 99.9% | SF-539 CNS 112% | UACC-257 melanoma 109% | M14 melanoma 108%

c1ccc2c(c1)oc1c3c(ccc12)NCCC3
inactive: NCI-H23 lung 86% | NCI-H226 lung 90.9% | NCI-H322M lung 91.8% | HOP-62 NSCLC 97.6% | NCI-H460 lung 99% | NCI-H522 lung 80.9% | A549/ATCC NSCLC 90.3% | 786-0 renal 90.5% | COLO 205 colon 114% | DU-145 prostate 103% | K-562 leukemia 98.4% | MDA-MB-231 breast 90.2% | RXF 393 renal 107% | SF-268 CNS 96.1% | SF-295 CNS 118% | SF-539 CNS 93.4% | UACC-257 melanoma 95.4% | M14 melanoma 109% | HCT-15 colon 81.1%
